# Results filed as inconclusive are left out. Unmarked numbers belong to inactive results. The source made the active and inactive calls. Calls come from the whole dose curve; as a rule, active = well fitted inhibition curve with a large enough effect; inconclusive = small, poorly fitted or top-dose-only effect; inactive = flat fitted curve, though single readings scatter. Peptide text beside a SMILES is read from it.
# Test system: CP329
# Assay: qHTS profiling for inhibitors of Plasmodium falciparum proliferation (AID 504749); note: nearly all actives have a fitted effect of over 60% in size;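 for activity, negative = inhibition: 0% = DMSO vehicle and full inhibition = artemisinin control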
# Settings: P. falciparum in erythrocytes, SYBR Green DNA, 72 h; series mostly up to 12.8 µM; activity, negative = inhibition: at the top concentration
# Summary of the method: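 P. falciparum-infected erythrocytes (0.3% parasitemia, 2.5% hematocrit final) were exposed to compounds for 72 h at 37 C in 5% CO2, then lysed with SYBR Green buffer overnight at room temperature; parasite DNA fluorescence was normalized to artemisinin and DMSO controls.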
# Potency is the fitted concentration of half-maximal effect.
Compound,"activity, negative = inhibition",Potency
CCC(C)C(=O)OC1CCC=C2C=CC(C)C(CCC3CC(O)CC(=O)O3)[C@@H]21 (stereo partly specified),8.55% [at 28.7 µM],–
C[C@]1(c2ccccc2)OC(C(=O)O)=CC1=O,-3.49% [at 28.7 µM],–
OCC1OC([S-])[C@H](O)C(O)C1O.[Au+] (stereo partly specified),0.581% [at 28.7 µM],–
COC(=O)N/N=C/C1=C[N+](=O)c2ccccc2[N+]1=O,2.72% [at 28.7 µM],–
CN1CC(=O)N=C1N,1.65% [at 28.7 µM],–
CNC1CC(N)[C@H](O)[C@@H](O[C@@H]2OC(CO)C3OC4(OC(C(N)CO)C(O)C(O)C4O)O[C@@H]3[C@H]2O)C1O (stereo partly specified),5.35% [at 28.7 µM],–
COC1C=CO[C@@]2(C)Oc3c(C)c(O)c4c(O)c(c(C=NN5CCN(C)CC5)c(O)c4c3C2=O)NC(=O)/C(C)=C\C=CC(C)C(O)[C@@H](C)C(O)C(C)[C@H](OC(C)=O)C1C (stereo partly specified),–,3.38 µM (active)
CC(=O)N[C@@H]1C(O)OC(CO)C(O)C1O (stereo partly specified),3.92% [at 28.7 µM],–
CCC(CCC(C)C1CCC2C3CC=C4CC(O)CC[C@@]4(C)C3CC[C@@]12C)C(C)C (stereo partly specified),4.82% [at 28.7 µM],–
O=C1OC(CO)C(O)C(O)C1O (stereo unspecified),7.65% [at 28.7 µM],–
COc1ccc(CC(N)C(=O)NC2C(CO)OC(n3cnc4c(N(C)C)ncnc43)C2O)cc1 (stereo unspecified),–,1.07 µM (active)
CCCC(=O)O[C@]1(C(=O)CO)CCC2[C@@H]3CCC4=CC(=O)CC[C@]4(C)C3C(O)C[C@]21C (stereo partly specified),3.4% [at 28.7 µM],–
COC(=O)C(Cc1ccccc1)NC(=O)C(N)CC(=O)O (stereo not drawn) (H-Asp-Phe-OMe; configuration not given here),1.67% [at 28.7 µM],–
CC[C@@]12CCCN3CCc4c(n(c5ccccc45)[C@](O)(C(=O)OC)C1)C32 (stereo partly specified),0.964% [at 28.7 µM],–
CC1(C)SC2C(N3C(=O)C(c4ccccc4)NC3(C)C)C(=O)N2C1C(=O)O (stereo unspecified),0.434% [at 28.7 µM],–
CC1CCC(C(C)C)C(=O)C1 (stereo unspecified),7.46% [at 28.7 µM],–

Compound,"activity, negative = inhibition",Potency
CC(=O)N[C@H](CC(C)C)C(=O)O,1.11% [at 28.7 µM],–
CC(C)C1CCC(C(=O)NC(Cc2ccccc2)C(=O)O)CC1 (stereo unspecified),7.1% [at 28.7 µM],–
COc1ccc2cc(C(C)CO)ccc2c1 (stereo unspecified),-0.382% [at 28.7 µM],–
CNC1C(OC2C(O[C@@H]3C(O)C(O)[C@@H](N=C(N)N)C(O)C3N=C(N)N)OC(C)[C@@]2(O)CO)OC(CO)C(O)C1O (stereo partly specified),4.13% [at 28.7 µM],–
CC1C2CCC3C4CC=C5CC(N(C)C)CC[C@@]5(C)C4CC[C@@]32CN1C (stereo partly specified),-1.22% [at 28.7 µM],–
C[C@]12C=CC(=O)C=C1CCC1C2C(O)C[C@]2(C)C1CC[C@]2(O)C(=O)CO (stereo partly specified),4.58% [at 28.7 µM],–
COc1ccc2c(c1)N(C[C@@H](C)CN(C)C)c1ccccc1S2,1.22%,–
CCOC(=O)C1=CC(OC(CC)CC)C(NC(C)=O)C(N)C1 (stereo unspecified),4.46% [at 28.7 µM],–
CN(C)CCc1c[nH]c2ccc(CC3COC(=O)N3)cc12 (stereo unspecified),0.0733% [at 28.7 µM],–
NCC1CCC(N)C(O[C@@H]2C(O)[C@H](O[C@H]3OC(CO)C(O)C(N)C3O)[C@@H](N)C[C@H]2N)O1 (stereo partly specified),1.55% [at 28.7 µM],–
OCC1O[C@H](OC2C(CO)O[C@@](O)(CO)C2O)C(O)C(O)C1O (stereo partly specified),7.74% [at 28.7 µM],–
CC1(C)OC2CO[C@]3(COS(N)(=O)=O)OC(C)(C)OC3C2O1 (stereo partly specified),5.79% [at 28.7 µM],–
CC(=O)OC1CCC2C3CCc4cc(O)ccc4C3CCC12C (stereo unspecified),12.6% [at 28.7 µM],–
CN(C)CCCOC1C(C(O)CO)OC2OC(C)(C)O[C@@H]21 (stereo partly specified),-4.05% [at 28.7 µM],–
COc1cc(C2c3cc4c(cc3C(O[C@@H]3OC5COC(c6cccs6)OC5C(O)C3O)C3COC(=O)C23)OCO4)cc(OC)c1O (stereo partly specified),–,4.26 µM (active)

# Source: PubChem BioAssay (NCATS)
